Our source for the inhibition values is ChEMBL document CHEMBL1961873, “Compounds: GSK PKIS; Assays: Nanosyn kinase panel” (2012).

Molecules are shown by their SMILES.

Assay [1] deals with Serine/threonine-protein kinase MRCK alpha (Homo sapiens) (UniProt Q5VT25). The following applies: at 0.1 µM.
Assay [2] shares this target. The following applies: at 1 µM.
The target in assay [3] is Serine/threonine-protein kinase MRCK beta (Homo sapiens) (UniProt Q9Y5S2). The following applies: at 0.1 µM.
For assay [4] the target is unchanged. To be noted: at 1 µM.
Assay [5] has as its target Ribosomal protein S6 kinase alpha-5 (Homo sapiens) (UniProt O75582). The following applies: at 0.1 µM.
The target is the same in assay [6]. The following applies: at 1 µM.
Assay [7] addresses Ribosomal protein S6 kinase alpha-4 (Homo sapiens) (UniProt O75676). To be noted: at 0.1 µM.
The target is the same in assay [8]. To be noted: at 1 µM.
The target of assay [9] is Ribosomal protein S6 kinase beta-1 (Homo sapiens) (UniProt P23443). The following applies: at 0.1 µM.
Chain of Ribosomal protein S6 kinase beta-1 (Homo sapiens) (P23443 whole entry, looked up): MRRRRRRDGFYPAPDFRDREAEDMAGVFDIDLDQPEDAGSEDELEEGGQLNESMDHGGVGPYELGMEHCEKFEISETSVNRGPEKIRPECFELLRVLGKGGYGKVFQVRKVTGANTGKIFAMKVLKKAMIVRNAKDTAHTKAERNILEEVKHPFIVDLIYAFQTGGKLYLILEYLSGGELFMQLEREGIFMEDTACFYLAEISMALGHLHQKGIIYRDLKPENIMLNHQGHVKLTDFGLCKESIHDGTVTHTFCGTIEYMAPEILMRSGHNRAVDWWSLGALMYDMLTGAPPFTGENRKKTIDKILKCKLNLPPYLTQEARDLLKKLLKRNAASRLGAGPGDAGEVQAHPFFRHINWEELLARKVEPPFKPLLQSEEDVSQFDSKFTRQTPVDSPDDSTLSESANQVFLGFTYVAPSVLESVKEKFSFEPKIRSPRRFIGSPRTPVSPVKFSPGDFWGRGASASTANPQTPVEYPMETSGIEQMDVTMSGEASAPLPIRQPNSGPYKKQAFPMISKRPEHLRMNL
Assay [10] shares this target. To be noted: at 1 µM.
Assay [11] addresses T1, 3-phosphoinositide-dependent protein kinase 1 (Homo sapiens) (UniProt O15530).
T1 sequence (whole entry): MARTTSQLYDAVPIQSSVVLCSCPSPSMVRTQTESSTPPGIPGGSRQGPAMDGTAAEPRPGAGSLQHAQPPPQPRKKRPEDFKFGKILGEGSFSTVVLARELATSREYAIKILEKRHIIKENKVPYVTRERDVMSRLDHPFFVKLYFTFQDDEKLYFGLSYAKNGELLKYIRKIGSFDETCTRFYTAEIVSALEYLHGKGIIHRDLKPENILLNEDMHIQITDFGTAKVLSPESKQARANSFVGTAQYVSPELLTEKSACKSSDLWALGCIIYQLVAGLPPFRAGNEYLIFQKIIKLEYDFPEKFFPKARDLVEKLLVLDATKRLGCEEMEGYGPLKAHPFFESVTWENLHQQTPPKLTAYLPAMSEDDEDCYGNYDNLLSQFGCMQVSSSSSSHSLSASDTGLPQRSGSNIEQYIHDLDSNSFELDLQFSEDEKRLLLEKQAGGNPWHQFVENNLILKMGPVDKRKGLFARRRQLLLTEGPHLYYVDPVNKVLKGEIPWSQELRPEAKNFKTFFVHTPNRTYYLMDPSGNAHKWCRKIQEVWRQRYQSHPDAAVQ
The following applies: at 0.1 µM.

The target of assay [12] is cAMP-dependent protein kinase catalytic subunit alpha (Homo sapiens) (UniProt P17612). The following applies: at 0.1 µM.
Assay [13] has the same target. The following applies: at 1 µM.
Assay [14] has as its target Protein kinase C alpha type (Homo sapiens) (UniProt P17252). The following applies: at 0.1 µM.
The target is the same in assay [15]. To be noted: at 1 µM.
For assay [16], the target named is Protein kinase C beta type (Homo sapiens) (UniProt P05771). The following applies: at 0.1 µM.
The target is the same in assay [17]. The following applies: at 1 µM.
For assay [18], the target named is Protein kinase C eta type (Homo sapiens) (UniProt P24723). The following applies: at 0.1 µM.
Chain of Protein kinase C eta type (Homo sapiens) (P24723 whole entry): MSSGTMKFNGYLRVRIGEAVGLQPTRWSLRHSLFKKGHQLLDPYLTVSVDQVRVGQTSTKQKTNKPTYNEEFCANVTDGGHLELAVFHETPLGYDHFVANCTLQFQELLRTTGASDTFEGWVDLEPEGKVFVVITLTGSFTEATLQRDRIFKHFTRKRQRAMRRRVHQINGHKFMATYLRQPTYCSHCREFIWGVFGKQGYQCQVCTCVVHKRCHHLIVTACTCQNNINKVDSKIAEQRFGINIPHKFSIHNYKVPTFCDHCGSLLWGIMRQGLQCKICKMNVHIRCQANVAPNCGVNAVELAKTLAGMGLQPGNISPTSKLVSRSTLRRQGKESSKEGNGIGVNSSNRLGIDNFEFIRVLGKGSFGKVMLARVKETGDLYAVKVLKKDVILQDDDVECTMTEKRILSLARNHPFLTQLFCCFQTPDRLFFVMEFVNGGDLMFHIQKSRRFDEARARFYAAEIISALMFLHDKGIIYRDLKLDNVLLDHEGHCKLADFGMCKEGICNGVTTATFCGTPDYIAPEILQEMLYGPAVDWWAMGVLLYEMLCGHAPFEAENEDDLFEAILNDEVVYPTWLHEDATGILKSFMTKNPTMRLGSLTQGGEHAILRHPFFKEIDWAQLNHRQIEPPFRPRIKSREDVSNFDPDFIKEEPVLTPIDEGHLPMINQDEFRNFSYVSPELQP
Assay [19] shares this target. The following applies: at 1 µM.
The target of assay [20] is Protein kinase C gamma type (Homo sapiens) (UniProt P05129). To be noted: at 0.1 µM.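 Note: values are mean percent inhibition of PKC gamma.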

Chain of Serine/threonine-protein kinase MRCK beta (Homo sapiens) (Q9Y5S2 whole entry): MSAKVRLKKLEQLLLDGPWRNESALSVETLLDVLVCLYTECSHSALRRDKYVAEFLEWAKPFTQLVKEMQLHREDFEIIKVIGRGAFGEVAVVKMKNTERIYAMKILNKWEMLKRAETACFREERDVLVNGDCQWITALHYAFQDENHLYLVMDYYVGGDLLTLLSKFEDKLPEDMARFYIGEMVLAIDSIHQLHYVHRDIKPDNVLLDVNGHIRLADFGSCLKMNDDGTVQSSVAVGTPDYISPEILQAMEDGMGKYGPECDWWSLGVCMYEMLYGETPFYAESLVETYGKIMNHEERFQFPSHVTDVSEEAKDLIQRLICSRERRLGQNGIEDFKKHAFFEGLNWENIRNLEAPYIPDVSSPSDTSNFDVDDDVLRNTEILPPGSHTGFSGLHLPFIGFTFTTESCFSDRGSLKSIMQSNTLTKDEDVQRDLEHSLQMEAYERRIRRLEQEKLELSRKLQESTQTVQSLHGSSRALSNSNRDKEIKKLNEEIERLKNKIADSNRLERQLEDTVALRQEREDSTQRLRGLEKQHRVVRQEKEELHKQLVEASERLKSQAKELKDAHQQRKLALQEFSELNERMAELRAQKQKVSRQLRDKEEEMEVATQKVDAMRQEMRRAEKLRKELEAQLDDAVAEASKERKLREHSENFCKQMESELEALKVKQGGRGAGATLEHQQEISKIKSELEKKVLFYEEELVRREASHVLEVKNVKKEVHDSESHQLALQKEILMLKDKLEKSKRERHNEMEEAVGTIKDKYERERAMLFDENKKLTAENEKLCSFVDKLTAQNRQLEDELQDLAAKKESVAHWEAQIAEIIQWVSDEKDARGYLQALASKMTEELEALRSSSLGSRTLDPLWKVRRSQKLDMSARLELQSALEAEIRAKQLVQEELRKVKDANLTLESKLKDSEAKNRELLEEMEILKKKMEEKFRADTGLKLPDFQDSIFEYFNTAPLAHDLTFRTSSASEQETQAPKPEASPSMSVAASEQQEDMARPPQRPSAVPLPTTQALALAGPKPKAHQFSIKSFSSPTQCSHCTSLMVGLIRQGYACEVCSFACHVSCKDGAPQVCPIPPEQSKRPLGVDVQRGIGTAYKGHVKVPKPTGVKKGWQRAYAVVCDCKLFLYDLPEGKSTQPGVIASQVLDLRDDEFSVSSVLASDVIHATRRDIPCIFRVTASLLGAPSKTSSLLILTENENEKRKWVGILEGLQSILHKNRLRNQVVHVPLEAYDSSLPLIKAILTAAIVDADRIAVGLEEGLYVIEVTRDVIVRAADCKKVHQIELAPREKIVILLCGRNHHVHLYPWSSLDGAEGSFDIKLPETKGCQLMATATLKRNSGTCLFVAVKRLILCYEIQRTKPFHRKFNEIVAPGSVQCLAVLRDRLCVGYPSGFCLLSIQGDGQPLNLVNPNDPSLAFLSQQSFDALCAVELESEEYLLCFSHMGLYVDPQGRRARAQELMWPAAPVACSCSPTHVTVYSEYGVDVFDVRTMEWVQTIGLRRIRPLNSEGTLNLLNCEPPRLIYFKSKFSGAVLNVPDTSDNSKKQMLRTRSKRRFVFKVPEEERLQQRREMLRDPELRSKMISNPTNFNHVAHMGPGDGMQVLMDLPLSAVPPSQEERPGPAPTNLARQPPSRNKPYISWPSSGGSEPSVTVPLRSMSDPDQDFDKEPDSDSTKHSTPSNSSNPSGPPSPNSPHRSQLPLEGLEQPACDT
Chain of Ribosomal protein S6 kinase alpha-5 (Homo sapiens) (O75582 whole entry, looked up): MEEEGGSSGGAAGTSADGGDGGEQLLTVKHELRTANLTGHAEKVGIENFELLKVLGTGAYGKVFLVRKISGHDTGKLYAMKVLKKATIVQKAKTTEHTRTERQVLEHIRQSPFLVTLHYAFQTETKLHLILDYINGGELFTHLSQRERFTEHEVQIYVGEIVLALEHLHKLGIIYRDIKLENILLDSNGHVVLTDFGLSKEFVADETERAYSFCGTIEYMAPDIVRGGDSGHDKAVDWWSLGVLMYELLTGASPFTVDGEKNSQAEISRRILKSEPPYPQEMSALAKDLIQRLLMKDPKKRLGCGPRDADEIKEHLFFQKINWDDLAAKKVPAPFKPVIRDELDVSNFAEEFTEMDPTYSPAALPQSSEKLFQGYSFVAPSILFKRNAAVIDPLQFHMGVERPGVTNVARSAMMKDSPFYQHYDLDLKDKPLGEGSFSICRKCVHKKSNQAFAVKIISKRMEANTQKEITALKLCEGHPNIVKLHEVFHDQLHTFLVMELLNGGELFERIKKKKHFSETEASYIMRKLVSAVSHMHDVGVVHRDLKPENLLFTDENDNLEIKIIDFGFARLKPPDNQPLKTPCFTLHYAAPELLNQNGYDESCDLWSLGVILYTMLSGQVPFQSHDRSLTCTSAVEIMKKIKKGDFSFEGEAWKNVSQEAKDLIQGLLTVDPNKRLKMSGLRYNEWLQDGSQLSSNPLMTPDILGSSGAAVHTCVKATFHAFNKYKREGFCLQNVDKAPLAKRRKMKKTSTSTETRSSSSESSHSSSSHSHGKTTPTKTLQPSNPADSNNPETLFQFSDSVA

Take `O=C(O[C@H]1CN[C@H](C#Cc2cc3ncnc(Nc4ccc(Cc5ccccc5)cc4)c3s2)C1)N1CCOCC1`: the inhibition (commonly the change of the read-out against control, counted positive when it falls) in [1] was -1.95%; in [2] it was 0.21%; in [3] it was 1.54%; in assay [4], 4.12%; in [5] it was 4.51%; in assay [6], 3.65%. The inhibition was 3.21% in assay [7]; 3.94% in assay [8]; 1.97% in assay [9]; 1.38% in assay [10]; -1.22% in [11]; 4.03% in assay [12]. Moreover, the inhibition was 5.91% in assay [13]; 0.96% in [14]; 4.81% in [15]; 2.02% in assay [16]; 4.66% in assay [17]; 2.47% in assay [18]. In addition, the results for the inhibition in [19] and in [20] were 4.45% and 4.28%, respectively.
Regarding `FC(F)(F)c1cccc(-c2nn3ncccc3c2-c2ccnc(Nc3ccc4c(c3)OCCO4)n2)c1`, the inhibition in assay [1] was 0.13%; in assay [2] it was 0.81%; in [3] it was -0.8%; in assay [4], 1.29%; in assay [5], 1.59%; in [6], 1.24%. Further, the inhibition in assay [7] is 0.3%; in assay [8] it was 3.51%; in [9], 1.22%; in assay [10] it was -0.48%; in [11] it was 0.71%; in assay [12] it was 1.01%. The inhibition in [13] was 2.39%; in [14], 0.53%; in assay [15], 1.32%; in assay [16] it was 0.07%; in assay [17], -2.34%; in [18] it was 2.1%. The figures for the inhibition in assay [19] and in [20] were 1.3% and 0.03%, respectively.
Take `CCCN1CCC(c2ccc(Nc3nc(Nc4cc(F)ccc4C(N)=O)c4cc[nH]c4n3)c(OC)c2)CC1`: the inhibition amounted to 2.45% in [1]; 30.4% in [2]; 1.71% in [3]; 23.3% in assay [4]; 2.89% in assay [5]; 8.65% in [6]. In addition, the inhibition was found to be 2.82% in [7]; 12% in [8]; 2.27% in assay [9]; 7.03% in assay [10]; 0.96% in [11]; 2.33% in [12]. In addition, the inhibition was found to be 3.51% in [13]; 0.66% in assay [14]; 16.6% in assay [15]; 0.19% in [16]; 4.9% in assay [17]; 2.99% in assay [18]. Besides, the inhibition in [19] is 9.93%; in assay [20] it was 3.12%.
For the molecule `CCn1c(-c2nonc2N)nc2c(C#CC(C)(C)O)nc(OC[C@H](N)c3ccccc3)cc21`, the inhibition in [1] was 11.8%; in [2], 36.3%; in [3], 3.04%; in assay [4], 26.6%; in assay [5], 3.37%; in assay [6], 17.7%. In addition, the inhibition in assay [7] stood at 3.75%; in [8] it was 20.5%; in [9], 4.66%; in assay [10], 33.1%; in [11] it was 0.94%; in [12], 81.3%. Also, the inhibition in [13] turned out to be 82.5%; in assay [14] it was 3.82%; in assay [15], 32.3%; in assay [16], 32.7%; in assay [17], 67.3%; in [18] it was 97.9%. The inhibition worked out at 97.1% in assay [19] and 8.83% in assay [20].
As for `CN1CCC(n2cnc(-c3ccc(F)cc3)c2-c2ccnc(Nc3ccccc3)n2)CC1`, the inhibition in [1] worked out at 0.81%; in assay [2], 10.7%; in assay [3], 1.12%; in assay [4], 2.04%; in [5], 1.99%; in assay [6], 3.4%. The inhibition worked out at 1.72% in assay [7]; 3.56% in [8]; 0.19% in assay [9]; 1.05% in assay [10]; 3.8% in assay [11]; 2.92% in assay [12]. The inhibition in assay [13] was 16.7%; in [14], 19.4%; in [15] it was 65.2%; in assay [16], 16.1%; in assay [17], 51%; in assay [18], 2.14%. The figures for the inhibition in assay [19] and in assay [20] were 2.72% and 5.68%, respectively.
Regarding `NS(=O)(=O)c1ccc(N/N=C2\C(=O)Nc3ccc4ncccc4c32)cc1`, the inhibition was 1.68% in assay [1]; 13.5% in assay [2]; 0.55% in [3]; 7.07% in [4]; 5.1% in assay [5]; 14.5% in assay [6]. Further, the inhibition in assay [7] came out at 20.4%; in assay [8] it was 61.2%; in assay [9], 2.37%; in assay [10], 12.1%; in [11], 20.8%; in assay [12], 1.4%. Moreover, the inhibition in assay [13] is 3.13%; in assay [14], 0.41%; in assay [15], 3.78%; in [16] it was -0.44%; in assay [17] it was -0.03%; in [18], 2.36%. Further, the inhibition worked out at 3.07% in [19] and 0.51% in assay [20].
As to `O=S(=O)(CCNCc1ccc(-c2ccc3ncnc(Nc4ccc(OCc5cccc(F)c5)c(Cl)c4)c3c2)o1)c1ccccc1`, the inhibition is -4.06% in assay [1]; 0.31% in [2]; 0.71% in assay [3]; -0.02% in assay [4]; 4.86% in [5]; 4.66% in assay [6]. In addition, the inhibition in [7] amounted to 3.43%; in assay [8], 3.05%; in assay [9] it was 1.88%; in assay [10], 2.98%; in assay [11], 0.78%; in assay [12] it was 2.48%. For the same molecule, the inhibition came out at 6.82% in [13]; 1.39% in assay [14]; 2.12% in [15]; 0.95% in [16]; 2.13% in [17]; 4.07% in [18]. For the same molecule, the results for the inhibition in [19] and in assay [20] were 3.1% and 1.93%, respectively.
